Several values for one entry are separate records, joined by “and”; a condition that tells them apart may be missing. Equal values may be shown once. Records with an inconclusive call do not appear. Some compounds were tested as several samples or in several runs, with calls that do not always agree. Activity calls are given as the source filed them. The calls were made as follows, unless noted: active = hit-call score of the fitted dose curve at least 0.9, where 1 is the maximum; inactive = score below 0.9.

The nature of test [1]: BSK_4H_Eotaxin3: BioMAP Diversity Plus: 4H Assay for Eotaxin 3 Biomarker Activity (AID 2283000).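 As to outcome: CCL26 protein level quantified by ELISA in parallel with SRB cytotoxicity check.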 To be noted: primary human endothelial cells (HUVEC); actives raise or lower the signal. The method, boiled down:
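Chemicals were added to human umbilical vein endothelium cultures, and Eotaxin-3 was quantified by ELISA at 24 h. Values were derived by bidirectional fitting with DMSO serving as negative control and activity baseline.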

In test [2] the target is human Peroxisome Proliferator-activated Receptor alpha (PPARa), PPARA (gene 5465) (UniProt Q07869). Description: ATG_PPARa_TRANS: Attagene TRANS-FACTORIAL HepG2 Assay for human Peroxisome Proliferator-activated Receptor alpha (PPARa) (AID 2283001; active = hit-call score of the fitted dose curve at least 0.9, where 1 is the maximum). The method, boiled down: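 HepG2 cells transiently transfected with multiplexed GAL4-UAS reporter units and chimeric NR-Gal4 constructs were dosed for 24 h. Reporter mRNA was measured by RT-PCR with fluorescent labelling and capillary electrophoresis; gain of signal fitted against DMSO.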

Test [3] has as its target human Peroxisome Proliferator-activated Receptor delta (PPARd), PPARD (gene 5467) (UniProt Q03181). In words: ATG_PPARd_TRANS: Attagene TRANS-FACTORIAL HepG2 Assay for human Peroxisome Proliferator-activated Receptor delta (PPARd) (AID 2283002; active = hit-call score of the fitted dose curve at least 0.9, where 1 is the maximum). In short, it runs like this:
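Measured quantity: GAL4-UAS reporter transcript induction in HepG2 after 24 h chemical dosing, with NR-Gal4 chimeras supplied by transient transfection. Detection by RT-PCR and capillary electrophoresis; upward fit against DMSO.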

Read-out in test [4]: Intercellular Adhesion Molecule 1 (ICAM1), ICAM1 (gene 3383)
Description: BSK_3C_ICAM1: BioMAP Diversity Plus: 3C Assay for Intercellular Adhesion Molecule 1 (ICAM1) Biomarker Activity (AID 2283003). To be noted: primary human endothelial cells (HUVEC); actives raise or lower the signal. In short, it runs like this:
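Human vascular endothelial primary cells, 3C conditions, 24 h treatment. ICAM-1 by ELISA.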

A short description of test [5]: BSK_3C_Proliferation: Cell Proliferation Assessment in the BioMAP Diversity Plus: 3C Assay (AID 2283006).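 As to AC50: potency may reflect either rise or fall in cell number versus DMSO.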 As to conditions: primary human endothelial cells (HUVEC). In short, it runs like this: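 Proliferation of human vascular endothelial primary cells after 48 h dosing, quantified as SRB-stained protein at 560 nm relative to DMSO.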
Test [6] has as its target Peroxisome proliferator-activated receptor gamma (Homo sapiens) (UniProt P37231). Description: ATG_PPARg_TRANS: Attagene TRANS-FACTORIAL HepG2 Assay for human Peroxisome Proliferator-activated Receptor-gamma (PPARg) (AID 2283007; active = hit-call score of the fitted dose curve at least 0.9, where 1 is the maximum). The method, boiled down:
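Multiplexed reporter transcription units in HepG2, 24 h dosing, reporter transcripts quantified by fluorescent RT-PCR and capillary electrophoresis. Increase over DMSO scored.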

Test [7] has as its target Nuclear receptor subfamily 1 group I member 2 (Homo sapiens) (UniProt O75469). Description: ATG_PXR_TRANS: Attagene TRANS-FACTORIAL HepG2 Assay for human Pregnane X Receptor (PXR) (AID 2283008; active = hit-call score of the fitted dose curve at least 0.9, where 1 is the maximum). In short, it runs like this: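 Fluorescence intensity of FAM-labelled, HpaI-digested reporter amplicons, separated by capillary electrophoresis, quantifies induction. HepG2 cells with PXR-Gal4 trans-reporter system were exposed 24 h; DMSO defines baseline.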

For test [8], the target named is human RAR-related Orphan Receptor beta (RORb), RORB (gene 6096) (UniProt Q92753). Description: ATG_RORb_TRANS: Attagene TRANS-FACTORIAL HepG2 Assay for human RAR-related Orphan Receptor beta (RORb) (AID 2283010; active = hit-call score of the fitted dose curve at least 0.9, where 1 is the maximum). In short, it runs like this: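 In this TRANS-format test, human HepG2 cells express chimeric NR-Gal4 fusion proteins driving GAL4-UAS reporters. After 24 h dosing, reporter transcripts are measured by fluorescent RT-PCR/capillary electrophoresis, with DMSO as negative control.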

Test [9] has as its target Retinoic acid receptor RXR-alpha (Homo sapiens) (UniProt P19793). Description: ATG_RXRa_TRANS: Attagene TRANS-FACTORIAL HepG2 Assay for human Retinoid X Receptor alpha (RXRa) (AID 2283012; active = hit-call score of the fitted dose curve at least 0.9, where 1 is the maximum). The method, boiled down:
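Cells (HepG2) carried transiently transfected GAL4-responsive reporter units. Following a 24 h chemical incubation, reporter mRNA induction was read via RT-PCR fragment analysis; DMSO served as negative control and baseline.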

In test [10] the target is human Thyroid Receptor alpha (THRa1), THRA (gene 7067) (UniProt P10827). Description: ATG_THRa1_TRANS: Attagene TRANS-FACTORIAL HepG2 Assay for human Thyroid Receptor alpha (THRa1) (AID 2283014; active = hit-call score of the fitted dose curve at least 0.9, where 1 is the maximum). In short, it runs like this: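 Reporter transcript induction, read by capillary electrophoresis of 6-FAM-labelled RT-PCR products, reflects activity of a transfected THRa1-Gal4 fusion in HepG2 liver cells. Cells were dosed for 24 h; activity was fitted in the positive direction against DMSO.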

Read-out in test [11]: E-selectin (Homo sapiens) (UniProt P16581)
Description: BSK_3C_Eselectin: BioMAP Diversity Plus: 3C Assay for Eselectin Biomarker Activity (AID 2283015).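 As to outcome: cell surface E-selectin protein quantified by ELISA 24 h after dosing.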 As to conditions: primary human endothelial cells (HUVEC); actives raise or lower the signal. The method, boiled down: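 ELISA read-out of E-selectin on endothelial monolayers after 24 h chemical treatment. Human umbilical vein primary cells served as the system, with DMSO defining baseline activity for bidirectional fitting.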

Read-out in test [12]: Interleukin-1 alpha (IL1a), IL1A (gene 3552)
Description: BSK_BE3C_IL1a: BioMAP Diversity Plus: BE3C Assay for Interleukin-1 alpha (IL1a) Biomarker Activity (AID 2283016). As to conditions: primary human bronchial epithelial cells; actives raise or lower the signal. In short, it runs like this:
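Cultures of primary human bronchial epithelial cells receive test chemical. After 24 h, IL-1a is quantified by ELISA, while parallel wells are fixed in TCA and SRB-stained for total protein. Changes in either direction are fitted relative to DMSO.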

Read-out in test [13]: Monocyte Chemoattractant Protein-1 (MCP1), CCL2 (gene 6347)
In words: BSK_3C_MCP1: BioMAP Diversity Plus: 3C Assay for Monocyte Chemoattractant Protein-1 (MCP1) Biomarker Activity (AID 2283017). To be noted: primary human endothelial cells (HUVEC); actives raise or lower the signal. In short, it runs like this: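 ELISA read-out of MCP-1 from human umbilical vein endothelial cell cultures harvested 24 h post-dosing. Gain or loss of signal was fitted relative to DMSO.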

Read-out in test [14]: Monocyte Chemoattractant Protein-1 (MCP1), CCL2 (gene 6347)
Description: BSK_4H_MCP1: BioMAP Diversity Plus: 4H Assay for Monocyte Chemoattractant Protein-1 (MCP1) Biomarker Activity (AID 2283018). As to conditions: primary human endothelial cells (HUVEC); actives raise or lower the signal. The method, boiled down:
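Readout: MCP-1 ELISA on compound-treated HUVEC, sampled 24 h post-dosing. Baseline and negative control DMSO; bidirectional fit. Overt toxicity checked alongside by sulforhodamine B protein staining at time of biomarker measurement.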

Read-out in test [15]: Human Leukocyte Antigen - DR isotype (HLADR), HLA-DRA (gene 3122)
In words: BSK_3C_HLADR: BioMAP Diversity Plus: 3C Assay for Human Leukocyte Antigen - DR isotype (HLADR) Biomarker Activity (AID 2283019).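 As to outcome: ELISA of cell-surface HLA-DR on HUVEC 24 h after dosing.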 To be noted: primary human endothelial cells (HUVEC); actives raise or lower the signal. The method, boiled down:
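ELISA readout of surface HLA-DR on human umbilical vein endothelium, taken 24 h after chemical treatment. Gain- and loss-of-signal were both fitted relative to DMSO.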

The target of test [16] is human Retinoic Acid Receptor gamma (RARg), RARG (gene 5916) (UniProt P13631). Description: ATG_RARg_TRANS: Attagene TRANS-FACTORIAL HepG2 Assay for human Retinoic Acid Receptor gamma (RARg) (AID 2283009; active = hit-call score of the fitted dose curve at least 0.9, where 1 is the maximum). The method, boiled down:
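HepG2, RARg-GAL4 TRANS system, 24 h exposure; reporter mRNA by RT-PCR + CE fluorescence; increase over DMSO.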

The target of test [17] is human Retinoid X Receptor beta (RXRb), RXRB (gene 6257) (UniProt P28702). Description: ATG_RXRb_TRANS: Attagene TRANS-FACTORIAL HepG2 Assay for human Retinoid X Receptor beta (RXRb) (AID 2283013; active = hit-call score of the fitted dose curve at least 0.9, where 1 is the maximum). The method, boiled down:
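Multiplexed TRANS reporter assay in HepG2; 24 h dosing; reporter mRNA by RT-PCR/CE fluorescence; gain-of-signal relative to DMSO.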

For test [18], the target named is human Retinoic Acid Receptor beta (RARb), RARB (gene 5915) (UniProt P10826). Description: ATG_RARb_TRANS: Attagene TRANS-FACTORIAL HepG2 Assay for human Retinoic Acid Receptor beta (AID 2283004; active = hit-call score of the fitted dose curve at least 0.9, where 1 is the maximum). In short, it runs like this: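 Transient transfection of HepG2 with multiple reporter units → chemical dosing, 24 h → total RNA isolation → RT with oligo(dT) → reporter-specific PCR, 6-FAM primer extension, HpaI digest → capillary electrophoresis. Positive direction vs DMSO control.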

In test [19] the target is Retinoic acid receptor alpha (Homo sapiens) (UniProt P10276). In words: ATG_RARa_TRANS: Attagene TRANS-FACTORIAL HepG2 Assay for human Retinoic Acid Receptor alpha (RARa) (AID 2283005; active = hit-call score of the fitted dose curve at least 0.9, where 1 is the maximum). The method, boiled down: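 HepG2 cells transiently transfected with multiple reporter units expressing chimeric RARα-GAL4 fusion, with GAL4-UAS-driven reporters. After 24 h compound exposure, reporter mRNA induction quantified by RT-PCR and capillary electrophoresis with fluorescent labeling; gain-of-signal fitted relative to DMSO control.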

Test [20] has as its target human RAR-related Orphan Receptor gamma (RORg), RORC (gene 6097) (UniProt P51449). In words: ATG_RORg_TRANS: Attagene TRANS-FACTORIAL HepG2 Assay for human RAR-related Orphan Receptor gamma (RORg) (AID 2283011; active = hit-call score of the fitted dose curve at least 0.9, where 1 is the maximum). The method, boiled down: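 First, HepG2 liver cells were transfected with GAL4-UAS-driven reporter constructs and the RORg-Gal4 fusion. Next, they were treated with chemical for 24 h. Finally, reporter mRNA was quantified by RT-PCR and capillary electrophoresis, with upward activity fitted against DMSO.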

Sequence of Retinoic acid receptor alpha (Homo sapiens) (P10276 whole entry, looked up, the tested form may be a part): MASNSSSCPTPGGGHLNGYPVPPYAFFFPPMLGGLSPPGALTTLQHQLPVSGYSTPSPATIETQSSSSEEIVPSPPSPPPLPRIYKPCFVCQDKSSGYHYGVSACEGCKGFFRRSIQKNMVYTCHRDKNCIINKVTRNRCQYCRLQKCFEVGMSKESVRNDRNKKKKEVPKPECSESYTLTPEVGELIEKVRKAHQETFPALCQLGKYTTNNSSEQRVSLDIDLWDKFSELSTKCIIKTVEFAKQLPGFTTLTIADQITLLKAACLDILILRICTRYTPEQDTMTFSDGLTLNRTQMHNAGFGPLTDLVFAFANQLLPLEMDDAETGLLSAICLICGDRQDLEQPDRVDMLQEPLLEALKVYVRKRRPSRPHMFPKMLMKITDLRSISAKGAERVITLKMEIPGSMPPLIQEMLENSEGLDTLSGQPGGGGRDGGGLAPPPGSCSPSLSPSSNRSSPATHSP
Sequence of E-selectin (Homo sapiens) (P16581 whole entry, looked up): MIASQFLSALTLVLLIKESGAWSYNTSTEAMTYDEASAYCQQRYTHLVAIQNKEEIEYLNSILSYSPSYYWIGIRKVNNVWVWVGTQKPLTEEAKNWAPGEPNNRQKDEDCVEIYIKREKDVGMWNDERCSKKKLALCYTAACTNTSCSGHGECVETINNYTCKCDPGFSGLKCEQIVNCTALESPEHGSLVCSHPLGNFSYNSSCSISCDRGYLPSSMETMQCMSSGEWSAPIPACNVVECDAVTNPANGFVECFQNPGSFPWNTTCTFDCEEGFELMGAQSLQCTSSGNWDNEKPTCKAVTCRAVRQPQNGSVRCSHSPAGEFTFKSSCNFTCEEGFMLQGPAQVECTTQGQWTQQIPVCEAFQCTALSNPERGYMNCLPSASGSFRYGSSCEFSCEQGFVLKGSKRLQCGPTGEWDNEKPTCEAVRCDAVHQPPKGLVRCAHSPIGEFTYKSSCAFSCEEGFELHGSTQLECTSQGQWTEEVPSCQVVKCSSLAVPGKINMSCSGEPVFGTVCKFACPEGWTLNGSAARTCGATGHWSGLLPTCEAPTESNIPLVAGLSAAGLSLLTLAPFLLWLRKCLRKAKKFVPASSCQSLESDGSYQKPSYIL
Sequence of human Retinoid X Receptor beta (RXRb), RXRB (gene 6257) (P28702 whole entry, looked up): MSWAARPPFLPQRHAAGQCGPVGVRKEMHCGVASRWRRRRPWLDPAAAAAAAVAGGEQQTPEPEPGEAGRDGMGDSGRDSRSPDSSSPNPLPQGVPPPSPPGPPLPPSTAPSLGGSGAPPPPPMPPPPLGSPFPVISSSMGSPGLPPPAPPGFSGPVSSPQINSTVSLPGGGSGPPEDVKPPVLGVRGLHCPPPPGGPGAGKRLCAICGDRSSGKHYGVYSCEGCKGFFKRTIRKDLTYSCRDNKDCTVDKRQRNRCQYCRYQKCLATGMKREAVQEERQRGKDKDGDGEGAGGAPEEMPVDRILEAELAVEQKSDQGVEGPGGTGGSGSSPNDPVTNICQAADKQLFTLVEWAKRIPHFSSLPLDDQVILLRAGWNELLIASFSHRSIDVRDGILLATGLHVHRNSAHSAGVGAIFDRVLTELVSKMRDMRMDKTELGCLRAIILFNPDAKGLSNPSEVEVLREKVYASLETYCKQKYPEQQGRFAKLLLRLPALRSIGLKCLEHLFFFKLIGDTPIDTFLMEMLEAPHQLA
Sequence of human RAR-related Orphan Receptor gamma (RORg), RORC (gene 6097) (P51449 whole entry, looked up, the tested form may be a part): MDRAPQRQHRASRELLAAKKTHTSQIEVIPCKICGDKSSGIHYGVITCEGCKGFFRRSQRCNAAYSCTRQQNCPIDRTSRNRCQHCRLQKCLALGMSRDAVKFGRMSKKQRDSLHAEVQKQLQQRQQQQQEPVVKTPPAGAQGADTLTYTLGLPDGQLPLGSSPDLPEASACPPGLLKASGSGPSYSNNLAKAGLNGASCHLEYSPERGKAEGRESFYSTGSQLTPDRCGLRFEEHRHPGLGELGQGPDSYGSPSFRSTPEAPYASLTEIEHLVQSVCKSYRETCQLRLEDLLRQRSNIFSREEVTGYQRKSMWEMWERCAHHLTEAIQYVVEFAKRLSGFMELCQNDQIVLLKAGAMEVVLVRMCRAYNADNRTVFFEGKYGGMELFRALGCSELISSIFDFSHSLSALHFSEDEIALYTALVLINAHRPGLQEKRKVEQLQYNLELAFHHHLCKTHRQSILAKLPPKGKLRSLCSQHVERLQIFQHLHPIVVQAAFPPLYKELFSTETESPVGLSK
Sequence of Nuclear receptor subfamily 1 group I member 2 (Homo sapiens) (O75469 whole entry, looked up, the tested form may be a part): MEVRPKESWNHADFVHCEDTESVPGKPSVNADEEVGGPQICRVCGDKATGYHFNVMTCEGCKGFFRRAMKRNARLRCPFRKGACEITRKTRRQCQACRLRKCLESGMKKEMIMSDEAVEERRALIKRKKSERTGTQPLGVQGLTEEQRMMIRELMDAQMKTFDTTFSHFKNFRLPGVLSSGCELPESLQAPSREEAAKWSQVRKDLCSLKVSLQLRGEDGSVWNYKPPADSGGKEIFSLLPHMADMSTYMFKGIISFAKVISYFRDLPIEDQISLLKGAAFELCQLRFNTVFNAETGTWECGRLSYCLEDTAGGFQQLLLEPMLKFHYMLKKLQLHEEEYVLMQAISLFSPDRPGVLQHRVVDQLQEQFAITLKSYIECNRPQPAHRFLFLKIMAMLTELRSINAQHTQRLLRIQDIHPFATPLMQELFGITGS
Sequence of human Retinoic Acid Receptor beta (RARb), RARB (gene 5915) (P10826 whole entry, looked up): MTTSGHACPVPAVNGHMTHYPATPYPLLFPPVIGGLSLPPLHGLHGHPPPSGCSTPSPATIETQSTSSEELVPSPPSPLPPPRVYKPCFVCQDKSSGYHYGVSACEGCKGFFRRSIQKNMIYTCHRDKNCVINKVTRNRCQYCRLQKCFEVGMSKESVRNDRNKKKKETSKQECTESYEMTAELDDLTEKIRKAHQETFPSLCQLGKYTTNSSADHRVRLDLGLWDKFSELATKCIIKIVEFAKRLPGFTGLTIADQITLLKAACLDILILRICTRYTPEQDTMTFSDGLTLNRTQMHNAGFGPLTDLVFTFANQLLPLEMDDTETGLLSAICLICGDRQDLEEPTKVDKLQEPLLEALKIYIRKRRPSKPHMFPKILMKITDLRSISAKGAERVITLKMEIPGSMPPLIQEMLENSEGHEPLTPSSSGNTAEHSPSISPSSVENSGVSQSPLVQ
Sequence of Retinoic acid receptor RXR-alpha (Homo sapiens) (P19793 whole entry, looked up, the tested form may be a part): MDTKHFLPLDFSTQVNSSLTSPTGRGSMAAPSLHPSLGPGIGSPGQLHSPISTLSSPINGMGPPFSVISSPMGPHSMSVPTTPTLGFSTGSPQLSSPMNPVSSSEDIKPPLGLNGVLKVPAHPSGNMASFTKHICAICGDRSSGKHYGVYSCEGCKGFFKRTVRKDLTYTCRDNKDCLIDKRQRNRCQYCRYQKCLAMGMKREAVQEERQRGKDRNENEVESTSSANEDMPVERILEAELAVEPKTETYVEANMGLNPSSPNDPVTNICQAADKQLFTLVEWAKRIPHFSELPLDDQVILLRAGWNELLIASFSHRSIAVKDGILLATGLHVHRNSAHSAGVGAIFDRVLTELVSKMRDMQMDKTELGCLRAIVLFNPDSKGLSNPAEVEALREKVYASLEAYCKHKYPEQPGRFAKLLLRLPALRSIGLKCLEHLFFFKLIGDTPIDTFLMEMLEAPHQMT
Sequence of human Peroxisome Proliferator-activated Receptor delta (PPARd), PPARD (gene 5467) (Q03181 whole entry, looked up, the tested form may be a part): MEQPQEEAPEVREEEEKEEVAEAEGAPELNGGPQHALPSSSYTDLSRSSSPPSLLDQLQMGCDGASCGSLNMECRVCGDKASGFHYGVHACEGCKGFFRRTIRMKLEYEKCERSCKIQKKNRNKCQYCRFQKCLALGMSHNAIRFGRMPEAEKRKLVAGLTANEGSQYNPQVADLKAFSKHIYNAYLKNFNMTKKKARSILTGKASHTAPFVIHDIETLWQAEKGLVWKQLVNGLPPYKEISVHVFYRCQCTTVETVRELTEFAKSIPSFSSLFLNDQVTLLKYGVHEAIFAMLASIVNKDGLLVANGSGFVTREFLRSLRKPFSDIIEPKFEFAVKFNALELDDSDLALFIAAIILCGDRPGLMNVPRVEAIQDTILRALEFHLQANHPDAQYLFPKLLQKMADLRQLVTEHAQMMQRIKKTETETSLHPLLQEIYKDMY
Sequence of human Peroxisome Proliferator-activated Receptor alpha (PPARa), PPARA (gene 5465) (Q07869 whole entry, looked up, the tested form may be a part): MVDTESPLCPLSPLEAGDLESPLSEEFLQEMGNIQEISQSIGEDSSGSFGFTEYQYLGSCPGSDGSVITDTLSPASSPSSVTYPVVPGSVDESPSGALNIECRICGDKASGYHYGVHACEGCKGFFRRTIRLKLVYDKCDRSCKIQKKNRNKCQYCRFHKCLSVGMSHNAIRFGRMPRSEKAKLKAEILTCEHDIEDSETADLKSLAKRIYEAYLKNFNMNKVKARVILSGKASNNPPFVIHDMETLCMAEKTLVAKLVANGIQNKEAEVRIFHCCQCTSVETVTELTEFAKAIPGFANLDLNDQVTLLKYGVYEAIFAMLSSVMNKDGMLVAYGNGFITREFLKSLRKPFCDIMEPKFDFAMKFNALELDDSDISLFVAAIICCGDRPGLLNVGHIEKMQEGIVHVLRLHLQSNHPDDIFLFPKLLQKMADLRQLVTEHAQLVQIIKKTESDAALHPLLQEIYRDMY
Sequence of human RAR-related Orphan Receptor beta (RORb), RORB (gene 6096) (Q92753 whole entry, looked up, the tested form may be a part): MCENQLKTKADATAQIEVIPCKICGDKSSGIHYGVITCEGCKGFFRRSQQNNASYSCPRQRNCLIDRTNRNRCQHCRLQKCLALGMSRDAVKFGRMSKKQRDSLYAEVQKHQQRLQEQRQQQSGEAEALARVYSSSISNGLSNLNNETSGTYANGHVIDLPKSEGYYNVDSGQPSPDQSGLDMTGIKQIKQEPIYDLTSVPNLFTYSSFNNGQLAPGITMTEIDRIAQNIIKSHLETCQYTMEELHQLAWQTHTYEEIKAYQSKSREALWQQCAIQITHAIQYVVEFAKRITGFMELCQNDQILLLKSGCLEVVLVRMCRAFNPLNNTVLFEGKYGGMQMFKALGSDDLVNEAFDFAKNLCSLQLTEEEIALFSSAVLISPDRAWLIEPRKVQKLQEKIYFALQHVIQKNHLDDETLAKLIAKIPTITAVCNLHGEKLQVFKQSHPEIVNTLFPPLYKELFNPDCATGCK

For `C=CC(=O)OCCC(F)(F)C(F)(F)C(F)(F)C(F)(F)C(F)(F)C(F)(F)C(F)(F)C(F)(F)F`, the result in test [1], in test [2], in [3], in [4], in test [5] and in test [6] was inactive. The result in [7], in [8], in test [9], in test [10], in [11] and in [12] was inactive. Further, the outcome in test [13], in [14] and in [15] was inactive.
Consider `CCCCc1oc2ccccc2c1C(=O)c1cc(I)c(OCCN(CC)CC)c(I)c1`, for which the AC50 in test [1] is 19.6 µM (active); in test [4] it was 23.3 µM (active); in test [5], 5.66 µM (active); in test [11], 24.1 µM (active); in [12] it was 17.1 µM (active); in [13] it was 21.6 µM (active). Moreover, the AC50 in test [14] is 15.1 µM (active); in [15] it was 9.35 µM (active). In addition, the call in test [3], in test [6], in [7], in test [16], in test [9] and in [17] was inactive.
Turning to `Cc1[nH]nc2c1N=C(c1ccccc1Cl)c1cc([N+](=O)[O-])ccc1N2`, the AC50 in test [1] was 1.4 µM (active); in [5], 0.547 µM (active); in test [11], 3.2 µM (active); in test [12] it was 7.77 µM (active); in [14], 10.4 µM (active); in test [15], 3.12 µM (active). The outcome in test [2], in test [3], in [4], in [7], in [8] and in test [9] was inactive. The result in test [17], in test [10] and in test [13] was inactive.
As for `Cc1cccc2c1ccc1ccccc12`, the outcome in test [1], in test [2], in test [3], in [4], in [18] and in test [19] was inactive. Moreover, the result in [6], in [16], in test [8], in [9], in [10] and in [11] was inactive. Also, the outcome in test [13] and in test [14] was inactive. Also, the AC50 in [5] is 20 µM (active); in [7] it was 11.2 µM (active); in [12], 5.56 µM (active); in test [15], 20 µM (active).
Regarding `O=S(=O)(O)C(F)(F)C(F)(F)C(F)(F)C(F)(F)C(F)(F)C(F)(F)C(F)(F)C(F)(F)C(F)(F)C(F)(F)F`, the AC50 was 5.83 µM (active) in [1]; 13.3 µM (active) in [5]; 10.2 µM (active) in test [11]; 13.3 µM (active) and 10.6 µM (active) in test [12]. Also, the outcome in test [1], in [2], in test [3], in test [4], in test [18] and in test [19] was inactive. The outcome in test [6], in test [7], in test [16], in test [8], in test [20] and in test [9] was inactive. The molecule was called inactive in test [17], in [11], in test [13], in [14] and in test [15].
In the case of `CCCCC(CC)C(=O)O` (stereo unspecified), the result in [1], in test [3], in test [4], in test [5], in test [6] and in test [7] was inactive. In addition, the call in [9], in [17], in [11], in test [12], in test [13] and in test [14] was inactive. Also, the outcome in [15] was inactive.
`CCC(C)c1ccccc1O` (stereo unspecified): the result in test [1], in [2], in [4], in test [5], in test [6] and in [8] was inactive. For the same molecule, the call in [20], in test [9], in [11], in test [12], in test [13] and in test [14] was inactive. The outcome in test [15] was inactive. Besides, the AC50 in [7] is 45.7 µM (active) and 24.8 µM (active); in [17], 72.8 µM (active).

What is called AC50 is the midpoint of the concentration-response curve, whichever way the signal moves.

The values above are taken from PubChem BioAssay (EPA / NIEHS).
